Screening results (PubChem)
Sfp PPTase inh – blocks B. subtilis Sfp PPTase activity; Biochemical Sfp PPTase activity, qHTS; Potency, µM, usual class: inhibitors; 310,000 compounds, 3.5% hits; AID 1490;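 also: the enzyme is Sfp with the accession as filed and its product quenches rhodamine fluorescence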
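Fluorescence-quenching assay: 15 nM Sfp-PPTase preincubated 15 min at room temperature with compound, then 5 uM rhodamine-CoA and 12.5 uM BHQ-2-labelled YbbR peptide added. Fluorescence (ex 525/em 598 nm) read at start and after 30 min; difference gives rate.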
RORg inh – ROR gamma (mouse) transcription inhibition | Drosophila S2 Gal4-RORgamma UAS-luciferase reporter, 20 h | Potency, µM (highest dose often 53.6 µM), actives largely listed as inhibitors | 310,000 compounds, 5.4% hits; also: nearly all actives have a fitted effect of over 60% in size
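Luciferase reporter read in Schneider cells carrying Gal4-RORγ (mouse) and UAS-Photinus luciferase; cells given compound 1 h before 700 uM copper sulfate induction, then incubated 20 h at ambient temperature.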
PLK1 PBD block – blocks phosphopeptide binding to human PLK1 polo-box domain | P53350 | Plk1 PBD binding of FITC phosphopeptide, fluorescence polarization | Potency, µM, most hits filed as inhibitors | 360,000 compounds, 2.8% hits | AID 720504; also: series mostly up to about 57 µM; nearly all actives have a fitted effect of over 65% in size
Gal4-VP16 FLuc – counter-screen for ROR gamma inhibitors: Gal4-VP16 reporter; 310,000 compounds, 3.5% hits; Potency, µM (doses to about 53.6 µM), most hits filed as inhibitors; Drosophila S2 Gal4-VP16 UAS-luciferase, luminescence, 20 h;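 also: Gal4-VP16 expression switched on by copper sulfate through the metallothionein promoter; nearly all actives have a fitted effect of over 50% in size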
ALDH1A1 block – inhibitors of human aldehyde dehydrogenase 1A1. P00352. Purified ALDH1A1, NADH fluorescence, propionaldehyde substrate. Potency, µM (top dose mostly 75.3 µM), hits mostly inhibitors. 220,000 compounds, 7.3% hits; active = well fitted inhibition curve with a large enough effect, not every such curve was filed as active; inconclusive = small, poorly fitted or top-dose-only effect, or another doubt; inactive = no such curve, though single readings can be large or run the other way
Target sequence (P00352 whole entry, looked up): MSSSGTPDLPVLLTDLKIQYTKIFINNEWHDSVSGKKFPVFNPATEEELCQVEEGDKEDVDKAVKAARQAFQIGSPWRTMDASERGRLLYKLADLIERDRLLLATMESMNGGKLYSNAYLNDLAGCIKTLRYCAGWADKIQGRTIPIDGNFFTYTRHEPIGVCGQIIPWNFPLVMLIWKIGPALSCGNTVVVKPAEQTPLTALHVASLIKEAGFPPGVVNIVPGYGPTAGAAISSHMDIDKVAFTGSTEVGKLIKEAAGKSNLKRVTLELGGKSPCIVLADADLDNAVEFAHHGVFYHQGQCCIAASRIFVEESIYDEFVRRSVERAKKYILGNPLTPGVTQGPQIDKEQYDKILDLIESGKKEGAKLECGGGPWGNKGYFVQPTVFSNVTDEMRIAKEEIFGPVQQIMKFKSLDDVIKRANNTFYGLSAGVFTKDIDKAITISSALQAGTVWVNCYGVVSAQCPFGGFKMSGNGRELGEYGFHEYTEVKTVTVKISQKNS
Numbers stand for hits; - = inactive; ? = inconclusive; . = no result shown; ! = a repeat was not active; [ ] = remark or other dose. Shown are actives, neighbours in structure and some others; about 12% of the full set was active somewhere. Unless noted, calls follow the shape of the dose curve; as a rule, active = well fitted curve in the direction sought with a large enough effect; inconclusive = small, poorly fitted or top-dose-only effect, or another doubt; inactive = no such curve, though single readings can be large; an effect the other way counts as inactive or inconclusive.

SMILES	Sfp PPTase inh	RORg inh	PLK1 PBD block	Gal4-VP16 FLuc	ALDH1A1 block
CC(OC(=O)Cc1ccsc1)C(=O)Nc1ccc(C(N)=O)cc1 (stereo not drawn)	.	.	-	.	.
O=C(NCCNC(=O)C(c1ccccc1)c1ccccc1)c1ccco1	-	-	-	-	39.8µM
COc1ccc(OC)c(CCNC(=O)Cn2sc3nc(C)cc(C)c3c2=O)c1	1.4µM	-	.	-	2.5µM
C[C@H]1COc2cccc(N3CCC[C@H]3CO)c2S(=O)(=O)N1	.	.	-	.	.
Cc1c(C)c(C)c(CC2(C)CSC2)c(CC2(C)CSC2)c1C	.	.	.	.	-[13.5 µM]
O=P(O)(O)OC(CO)CO	-	-	.	-	.
Nc1[nH]c(C(=O)c2ccccc2)c(-c2cccc3ccccc23)c1C(=O)NCc1ccccc1	.	.	-	.	.
Cc1ccsc1-c1n[nH]c(=S)n1C1CCCCC1	-	3.55µM	-	?	-
C[C@H](CO)N1C[C@H](C)[C@@H](CN(C)Cc2cccnc2)Oc2ncc(-c3cccc(C#N)c3)cc2C1=O	.	.	-	.	.
Cc1cc(C)c(NC(=O)/C=C\C(=O)O)c([N+](=O)[O-])c1	?	-	-	-	10µM
O=C(/C=C/c1ccco1)NC(=S)Nc1cccc(-c2nc3ccccc3o2)c1	?	2.2µM	-	13µM	?
C[C@H](NC(=O)c1nc[nH]c1C(=O)N1CCc2ccccc2C1)C(=O)OC(C)(C)C	-	?	-	?	.
CC[C@H]1O[C@H](C)CC2=C1C(=O)OC(C)(C)O2	.	.	-	.	.
COc1ccc(CCNC(=O)CC(Cc2ccc(C)cc2)C(=O)O)cc1OC (stereo not drawn)	-	-	24µM	-	.
O=C(N/N=C/c1ccco1)/C(=C/c1cccc([N+](=O)[O-])c1)NC(=O)c1ccccc1	-	-	-	-	-
O=C(N[C@@H]1c2ccccc2CC[C@@H]1OCc1ccccc1)c1ccc(C(F)(F)F)cc1	.	.	-	.	.
Cc1ccc(N=Cc2sc(O)c3ccccc23)cc1	32µM	-	-	-	?
CCC/C=C(\CCC)C(NS(=O)(=O)c1ccc(Cl)cc1)c1ccc(C(=O)OC)cc1 (stereo not drawn)	-	?	.	-	?
COc1ccc(-c2ccc(N(C)C)cc2)cc1C1C2C=CCC(C)C2C(=O)N1Cc1ccccc1 (stereo not drawn)	-	-	.	-	.
Cc1cccc(-n2c(O)c(C=Nc3ccc(O)cc3)c3ccccc3c2=O)n1	-	-	-	-	-
COCCCn1c(C23CC4CC(CC(C4)C2)C3)n[nH]c1=S	?	5µM	-	6.3µM	.
Cc1cccc(-n2c(O)c(C=Nc3cc(O)ccc3C)c3ccccc3c2=O)n1	-	11µM	?	-	-
CC(C)N1CCC1(C)C(=O)Nc1nc2ccccc2[nH]1 (stereo not drawn)	.	.	-	.	.
COc1ccccc1OCCSc1nnnn1-c1ccc(C)cc1	-	?	-	-	-
CCOc1cccc(-c2c(C(=O)N/N=C(\C)c3ccccn3)nnn2-c2nonc2N)c1	32µM	?	-	-	.
SMILES	Sfp PPTase inh	RORg inh	PLK1 PBD block	Gal4-VP16 FLuc	ALDH1A1 block
COC(=O)[C@H]1C[C@@H]1[C@H](NC(=O)c1cc(C)nn1C)c1ccccc1	-	-	.	-	?
COc1cccc(NC(=O)c2cc(-c3ccc(C)o3)nc3ccccc23)c1	50µM	-	-	-	.
COc1ccc(-n2c(C)cc(C(=O)COC(=O)Cn3cnc4ccccc43)c2C)cc1	-	-[0.365 µM]	-	.	12.6µM
CCCn1c(=O)c(C(=O)NCCc2ccc(OC)c(OC)c2)c(O)c2ccccc21	?	11µM	-	?	.
O=C(Oc1cccc(C(=S)N2CCOCC2)c1)c1ccccc1	56µM	-	?	-	.
Cn1c(=O)c2c(nc(CN3CCCCC3)n2CCc2ccccc2)n(C)c1=O	-	-	-	-	?
Cc1ccc(C(=O)NNc2c3ccccc3nc3ccccc23)cc1	25µM	-	-	?	.
Cc1noc(C)c1-c1ccc2ncnc(NC(C)c3ccccc3)c2c1 (stereo not drawn)	-	-	.	-	.
CCCCC#Cc1ccccc1CC(=O)Nc1ccccc1	-	?	-	-	-
CCn1c(N)c(C(=O)NCc2ccco2)sc1=S	22µM	-	24µM	-	14µM
Cc1nc(-c2ccc3c(c2)OCCCO3)cs1	-	-	-	-	25µM
Cc1ccccc1/C=C1\SC(=S)N(/N=C/c2cc([N+](=O)[O-])ccc2O)C1=O	-	?	?	?	0.398µM
O=C(O)CCc1ccc(-c2cccs2)n1CCc1ccccc1	20µM	?	-	?	?
